Experimental data as given in PubChem BioAssay (NCATS).
Inconclusive results are not listed. The source made the active and inactive calls. Calls come from the whole dose curve; as a rule, active = well fitted inhibition curve with a large enough effect; inconclusive = small, poorly fitted or top-dose-only effect; inactive = flat fitted curve, though single readings scatter.

Legend:
Test in all cases: qHTS profiling for inhibitors of Plasmodium falciparum proliferation (AID 504749); note: nearly all actives have a fitted effect of over 60% in size
Details in all cases: P. falciparum in erythrocytes, SYBR Green DNA, 72 h; series mostly up to 28.7 µM
ATS95 = test system: ATS95
Outline: (§1)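 Each compound contacts P. falciparum-infected red blood cells for 72 h at 37 C; lysis buffer (Tris, EDTA, saponin, Triton X, SYBR Green I) is added and fluorescence measured next morning; values normalized to controls.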

C2A = test system: C2A
Outline: as §1

CP217 = test system: CP217
Outline: as §1

CP237 = test system: CP237
Outline: as §1

CP238 = test system: CP238
Outline: as §1

CP250 = test system: CP250
Outline: as §1

CP252 = test system: CP252
Outline: as §1

CP256 = test system: CP256
Outline: as §1

CP262 = test system: CP262
Outline: as §1

CP265 = test system: CP265
Outline: as §1

CP266 = test system: CP266
Outline: as §1

CP268 = test system: CP268
Outline: as §1

CP269 = test system: CP269
Outline: as §1

CP305 = test system: CP305
Outline: as §1

CP325 = test system: CP325
Outline: as §1

CP329 = test system: CP329
Outline: as §1

Dd2 = test system: Dd2
Outline: as §1

ECU = test system: ECU
Outline: as §1

HB3 = test system: HB3
Outline: as §1

SC27B = test system: SC27B
Outline: as §1

Measured: Potency
Potency is the fitted concentration of half-maximal effect.

NC(C(=O)O)c1ccc(O)cc1 (stereo not given)
inactive: all assays above

C=CC1CN2CCC1CC2[C@@H](O)c1ccnc2ccc(OC)cc12 (stereo not given in full)
active: ATS95 251 nM | C2A 891 nM | CP217 501 nM | CP237 891 nM | CP238 891 nM | CP250 891 nM | CP252 355 nM | CP256 891 nM | CP262 338 nM | CP265 355 nM | CP266 953 nM | CP268 536 nM | CP269 601 nM | CP305 478 nM | CP325 478 nM | CP329 953 nM | Dd2 282 nM | ECU 112 nM | HB3 158 nM | SC27B 891 nM

CCCC[C@H](O)c1ccccc1
inactive: all assays above

CC12C=CC(=O)C=C1[C@@H](F)CC1C2C(O)CC2(C)C1CC[C@]2(O)C(=O)CO (stereo not given in full)
inactive: all assays above

CC(=O)NC1[C@H]([C@H](O)[C@H](O)CO)OC(C(=O)O)=C[C@H]1N=C(N)N (stereo not given in full)
inactive: all assays above

OC[C@@H]1O[C@](CO)(O[C@H]2O[C@H](CO)[C@@H](O)[C@H](O)[C@H]2O)[C@H](O)[C@H]1O
inactive: all assays above

O=C1CC[C@H](C(=O)N[C@@H]2C[C@H]2c2ccccc2)N1
inactive: all assays above

CNC(=O)C(N)CSC(C)C1=C(C)c2cc3[n-]c(cc4nc(cc5[n-]c(cc1n2)c(C)c5CCC(=O)O)C(CCC(=O)O)=C4C)c(C)c3C(C)SCC(N)C(=O)NC.[Fe+2] (stereo not given)
inactive: all assays above

C[C@]12CC[C@@H]3c4ccc(O)cc4CC[C@H]3[C@@H]1C[C@H](O)C2O (stereo not given in full)
inactive: all assays above

Cc1ccc(Nc2ncccc2C(=O)O)cc1C
inactive: all assays above

CCN1CCN(C(=O)NC(C(=O)NC2C(=O)N3C(C(=O)O)=C(CSc4nnnn4C)CSC23)c2ccc(O)cc2)C(=O)C1=O (stereo not given)
inactive: all assays above

CCCCN1CC(O)C(O)C(O)C1CO (stereo not given)
inactive: all assays above

CC[C@@H](C)C(N)C(=O)O (stereo not given in full)
inactive: all assays above

CC(O)C(N)C(=O)O (stereo not given)
inactive: all assays above

CO/N=C(/C(=O)N[C@@H]1C(=O)N2C(C(=O)O)=C(CSc3nc(C)c(CC(=O)O)s3)CS[C@H]12)c1csc(N)n1
inactive: all assays above

COc1cccc2c1C(=O)c1c(O)c3c(c(O)c1C2=O)C[C@@](O)(C(=O)CO)C[C@@H]3OC1CC(N)C(O)C(C)O1 (stereo not given in full)
active: ATS95 2000 nM | C2A 2240 nM | CP217 2510 nM | CP237 891 nM | CP238 2240 nM | CP250 2510 nM | CP252 2510 nM | CP256 2240 nM | CP262 2390 nM | CP265 3980 nM | CP266 3380 nM | CP268 3790 nM | CP269 3380 nM | CP305 3380 nM | CP325 3790 nM | CP329 1900 nM | Dd2 1260 nM | ECU 3160 nM | HB3 2000 nM | SC27B 2510 nM

CCCCCCCCCCCC(=O)OCC(O)C1OCC(O)C1O (stereo not given)
inactive: all assays above

CCCC(=O)O[C@]1(C(=O)COC(C)=O)CC[C@H]2C3C[C@H](F)C4=CC(=O)C=CC4(C)[C@@]3(F)[C@@H](O)CC21C (stereo not given in full)
inactive: all assays above

O=C(O)CC(O)CC(O)/C=C/c1c(C2CC2)nc2ccccc2c1-c1ccc(F)cc1 (stereo not given)
inactive: all assays above

C[S+](C)CC[C@H](N)C(=O)O
inactive: all assays above

CC1OC(OCC2OC(Oc3c(-c4ccc(OCCO)c(OCCO)c4)oc4cc(OCCO)cc(O)c4c3=O)C(O)C(O)C2O)[C@@H](O)C(O)C1O (stereo not given in full)
inactive: all assays above

C=C[C@H]1CN2CCC1C[C@H]2[C@H](O)c1ccnc2ccc(OC)cc12 (stereo not given in full)
active: ATS95 794 nM | C2A 1120 nM | CP217 2820 nM | CP237 1260 nM | CP238 1580 nM | CP250 1000 nM | CP252 891 nM | CP256 794 nM | CP262 757 nM | CP265 562 nM | CP266 1900 nM | CP268 1510 nM | CP269 1510 nM | CP305 1350 nM | CP325 1200 nM | CP329 1690 nM | Dd2 891 nM | ECU 251 nM | HB3 794 nM | SC27B 1000 nM

CC1(Cn2ccnn2)[C@H](C(=O)O)N2C(=O)C[C@H]2S1(=O)=O (stereo not given in full)
inactive: all assays above

CCC(C(=O)O)C1OC(C(C)C(O)C(C)C(=O)C(CC)C2OC3(C=CC(O)C4(CCC(C)(C5CCC(O)(CC)C(C)O5)O4)O3)C(C)CC2C)C(C)CC1C (stereo not given)
active: ATS95 178 nM | C2A 126 nM | CP217 178 nM | CP237 56.2 nM | CP238 199 nM | CP250 199 nM | CP252 141 nM | CP256 199 nM | CP262 536 nM | CP265 224 nM | CP266 151 nM | CP268 75.7 nM | CP269 95.3 nM | CP305 53.6 nM | CP325 84.9 nM | CP329 95.3 nM | Dd2 100 nM | ECU 178 nM | HB3 79.4 nM | SC27B 89.1 nM
